Laboratory results taken from PMC7862700, “An all-to-all approach to the identification of sequence-specific readers for epigenetic DNA modifications on cytosine”.

How the values were obtained:
Assay in all cases: DAPPL (digital affinity profiling via proximity ligation, sequencing); 10 mM Tris-HCl pH 7.5, 50 mM NaCl, 1 mM DTT, 4% glycerol, room temperature, 30 min; GST-TFs on glutathione beads, 16-mer random dsDNA library, 0.1% formaldehyde crosslink after washing; high values mean tight binding
FEV = target: T1, FEV (Homo sapiens, UniProt Q99581 1-238); details: protein: recombinant; tags: N-terminal GST; dsDNA, one strand shown
T1 sequence: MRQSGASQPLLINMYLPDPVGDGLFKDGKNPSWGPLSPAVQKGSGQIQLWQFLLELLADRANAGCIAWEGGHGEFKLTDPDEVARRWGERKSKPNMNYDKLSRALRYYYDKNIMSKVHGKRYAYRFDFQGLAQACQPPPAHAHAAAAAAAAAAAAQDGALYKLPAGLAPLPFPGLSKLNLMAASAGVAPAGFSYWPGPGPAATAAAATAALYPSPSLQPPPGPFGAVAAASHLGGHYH
Outline: (§1)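 In yeast, human transcription factors were expressed with a GST fusion, then pulled down on glutathione beads and given DNA barcodes. Pooled with a tag-only sample, they were exposed to 200 nmole of a 16-mer random double-stranded DNA library (Tris/NaCl/DTT/glycerol buffer, room temperature, 30 min), washed, crosslinked with 0.1% formaldehyde, proximity-ligated using BsaI/T4 ligase for 1 h at 37 °C, PCR-amplified and read on an Illumina NextSeq500. Each hexamer's frequency of reads for a factor, divided by the matching frequency for the tag-only sample, gives the binding signal.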

ETV5 = ETV5 (Homo sapiens, UniProt P41161 1-510); details: protein: recombinant; tags: N-terminal GST; dsDNA, one strand shown
ETV5, sequence (P41161 whole entry): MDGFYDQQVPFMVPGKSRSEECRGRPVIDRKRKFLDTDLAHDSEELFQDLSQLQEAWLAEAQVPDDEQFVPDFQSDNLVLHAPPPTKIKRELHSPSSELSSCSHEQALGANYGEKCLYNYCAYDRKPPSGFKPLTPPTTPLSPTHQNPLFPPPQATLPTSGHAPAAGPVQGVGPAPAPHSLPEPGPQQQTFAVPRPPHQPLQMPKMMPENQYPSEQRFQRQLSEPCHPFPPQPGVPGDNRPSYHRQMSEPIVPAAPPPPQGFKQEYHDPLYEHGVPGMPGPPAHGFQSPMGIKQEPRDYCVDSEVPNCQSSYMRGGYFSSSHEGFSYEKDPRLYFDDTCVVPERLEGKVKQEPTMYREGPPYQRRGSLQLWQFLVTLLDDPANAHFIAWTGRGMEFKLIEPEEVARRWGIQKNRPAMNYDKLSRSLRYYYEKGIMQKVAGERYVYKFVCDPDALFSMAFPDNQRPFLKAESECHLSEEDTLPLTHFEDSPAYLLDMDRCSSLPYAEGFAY
Outline: as §1

HSF1 = HSF1 (Homo sapiens, UniProt Q00613 1-529); details: protein: recombinant; tags: N-terminal GST; chain copies: 3; dsDNA, one strand shown
HSF1, sequence (Q00613 whole entry): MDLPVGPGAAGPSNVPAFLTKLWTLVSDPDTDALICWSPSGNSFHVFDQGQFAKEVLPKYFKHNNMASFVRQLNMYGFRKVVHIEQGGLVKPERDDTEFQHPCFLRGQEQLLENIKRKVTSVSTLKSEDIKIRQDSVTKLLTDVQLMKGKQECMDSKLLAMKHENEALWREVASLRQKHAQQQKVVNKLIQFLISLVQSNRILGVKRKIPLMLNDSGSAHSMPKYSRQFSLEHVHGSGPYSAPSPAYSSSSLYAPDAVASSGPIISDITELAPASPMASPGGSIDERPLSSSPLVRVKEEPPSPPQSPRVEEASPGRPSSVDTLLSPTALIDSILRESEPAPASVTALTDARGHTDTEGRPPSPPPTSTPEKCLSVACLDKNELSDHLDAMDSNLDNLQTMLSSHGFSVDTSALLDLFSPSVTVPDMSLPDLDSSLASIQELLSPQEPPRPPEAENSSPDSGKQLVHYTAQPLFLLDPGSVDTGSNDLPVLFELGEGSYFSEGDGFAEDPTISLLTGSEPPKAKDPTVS
Outline: as §1

SPIC = target: T2, SPIC (Homo sapiens, UniProt Q8N5J4 1-248); details: protein: recombinant; tags: N-terminal GST; dsDNA, one strand shown
T2 sequence: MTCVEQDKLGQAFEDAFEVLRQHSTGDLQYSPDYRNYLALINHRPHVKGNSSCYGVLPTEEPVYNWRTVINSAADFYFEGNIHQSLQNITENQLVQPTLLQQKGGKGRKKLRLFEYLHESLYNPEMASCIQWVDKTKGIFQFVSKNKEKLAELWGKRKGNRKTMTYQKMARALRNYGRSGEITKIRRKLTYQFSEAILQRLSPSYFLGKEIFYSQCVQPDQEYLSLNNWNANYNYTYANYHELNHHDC
Outline: as §1

ELF4 = ELF4 (Homo sapiens, UniProt Q99607 1-663); details: protein: recombinant; tags: N-terminal GST; dsDNA, one strand shown
ELF4, sequence (Q99607 whole entry): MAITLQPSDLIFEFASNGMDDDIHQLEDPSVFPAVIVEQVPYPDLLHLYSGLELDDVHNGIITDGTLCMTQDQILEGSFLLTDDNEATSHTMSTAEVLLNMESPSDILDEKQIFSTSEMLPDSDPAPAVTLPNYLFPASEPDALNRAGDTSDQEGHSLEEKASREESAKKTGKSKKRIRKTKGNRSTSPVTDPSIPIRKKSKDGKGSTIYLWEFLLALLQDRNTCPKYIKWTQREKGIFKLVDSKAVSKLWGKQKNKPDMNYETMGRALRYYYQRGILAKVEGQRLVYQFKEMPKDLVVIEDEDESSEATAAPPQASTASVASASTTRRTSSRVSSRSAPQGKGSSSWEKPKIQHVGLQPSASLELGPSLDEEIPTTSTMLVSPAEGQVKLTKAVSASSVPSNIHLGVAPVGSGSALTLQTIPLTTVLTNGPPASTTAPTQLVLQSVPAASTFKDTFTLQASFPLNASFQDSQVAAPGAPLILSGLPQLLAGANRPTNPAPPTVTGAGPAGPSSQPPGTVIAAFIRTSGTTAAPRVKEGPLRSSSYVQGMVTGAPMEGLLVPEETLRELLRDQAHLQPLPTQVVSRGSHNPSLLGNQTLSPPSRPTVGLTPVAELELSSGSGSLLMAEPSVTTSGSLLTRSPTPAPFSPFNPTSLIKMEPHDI
Outline: as §1

ELK4 = target: T3, ELK4 (Homo sapiens, UniProt P28324-2 1-405); details: protein: recombinant; tags: N-terminal GST; dsDNA, one strand shown
T3 sequence: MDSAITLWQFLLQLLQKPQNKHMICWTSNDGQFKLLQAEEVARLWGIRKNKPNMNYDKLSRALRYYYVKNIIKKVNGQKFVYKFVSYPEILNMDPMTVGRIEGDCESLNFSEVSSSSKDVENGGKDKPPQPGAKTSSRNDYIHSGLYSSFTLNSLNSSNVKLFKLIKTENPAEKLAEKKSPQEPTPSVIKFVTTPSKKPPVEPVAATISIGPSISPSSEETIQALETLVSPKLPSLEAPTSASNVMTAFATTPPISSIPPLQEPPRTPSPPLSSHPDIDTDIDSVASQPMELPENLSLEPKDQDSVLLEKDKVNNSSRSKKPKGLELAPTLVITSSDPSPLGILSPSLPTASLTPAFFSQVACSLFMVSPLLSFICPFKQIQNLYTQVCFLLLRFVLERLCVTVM
Outline: as §1

ETV2 = target: T4, ETV2 (Homo sapiens, UniProt O00321 1-342); details: protein: recombinant; tags: N-terminal GST; dsDNA, one strand shown
T4 sequence: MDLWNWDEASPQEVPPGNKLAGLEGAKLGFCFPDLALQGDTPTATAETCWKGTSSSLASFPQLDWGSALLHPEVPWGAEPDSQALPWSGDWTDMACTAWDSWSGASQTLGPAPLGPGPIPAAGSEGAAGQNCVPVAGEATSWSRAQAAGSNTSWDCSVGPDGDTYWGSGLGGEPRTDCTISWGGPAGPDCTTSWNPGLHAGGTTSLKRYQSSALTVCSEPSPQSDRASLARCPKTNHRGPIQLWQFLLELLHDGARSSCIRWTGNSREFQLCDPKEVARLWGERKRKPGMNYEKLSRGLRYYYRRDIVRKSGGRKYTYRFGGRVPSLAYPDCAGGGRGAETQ
Outline: as §1

ELF3 = target: T5, ELF3 (Homo sapiens, UniProt P78545 1-371); details: protein: recombinant; tags: N-terminal GST; dsDNA, one strand shown
T5 sequence: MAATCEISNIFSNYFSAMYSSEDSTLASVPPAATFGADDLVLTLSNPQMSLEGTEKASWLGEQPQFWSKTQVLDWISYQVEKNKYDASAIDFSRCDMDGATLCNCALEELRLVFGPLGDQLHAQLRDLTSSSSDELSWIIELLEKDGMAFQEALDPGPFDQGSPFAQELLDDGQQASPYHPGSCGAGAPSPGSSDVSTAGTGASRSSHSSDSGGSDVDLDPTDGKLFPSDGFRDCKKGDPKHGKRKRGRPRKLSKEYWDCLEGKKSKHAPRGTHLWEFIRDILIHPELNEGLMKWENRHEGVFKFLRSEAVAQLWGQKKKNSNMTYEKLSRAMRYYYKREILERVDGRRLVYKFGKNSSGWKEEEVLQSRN
Outline: as §1

CRX = CRX (Homo sapiens, UniProt O43186 1-299); details: protein: recombinant; tags: N-terminal GST; dsDNA, one strand shown
CRX, sequence (O43186 whole entry): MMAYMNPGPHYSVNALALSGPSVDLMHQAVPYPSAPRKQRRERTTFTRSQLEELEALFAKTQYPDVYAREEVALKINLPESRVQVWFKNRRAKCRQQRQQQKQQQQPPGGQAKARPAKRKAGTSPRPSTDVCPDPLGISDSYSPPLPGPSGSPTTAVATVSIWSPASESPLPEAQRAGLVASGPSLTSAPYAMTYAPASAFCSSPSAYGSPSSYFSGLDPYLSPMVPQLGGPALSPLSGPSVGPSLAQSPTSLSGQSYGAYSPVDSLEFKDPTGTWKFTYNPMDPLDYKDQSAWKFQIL
Outline: as §1

ETV1 = ETV1 (Homo sapiens, UniProt P50549 1-477); details: protein: recombinant; tags: N-terminal GST; dsDNA, one strand shown
ETV1, sequence (P50549 whole entry): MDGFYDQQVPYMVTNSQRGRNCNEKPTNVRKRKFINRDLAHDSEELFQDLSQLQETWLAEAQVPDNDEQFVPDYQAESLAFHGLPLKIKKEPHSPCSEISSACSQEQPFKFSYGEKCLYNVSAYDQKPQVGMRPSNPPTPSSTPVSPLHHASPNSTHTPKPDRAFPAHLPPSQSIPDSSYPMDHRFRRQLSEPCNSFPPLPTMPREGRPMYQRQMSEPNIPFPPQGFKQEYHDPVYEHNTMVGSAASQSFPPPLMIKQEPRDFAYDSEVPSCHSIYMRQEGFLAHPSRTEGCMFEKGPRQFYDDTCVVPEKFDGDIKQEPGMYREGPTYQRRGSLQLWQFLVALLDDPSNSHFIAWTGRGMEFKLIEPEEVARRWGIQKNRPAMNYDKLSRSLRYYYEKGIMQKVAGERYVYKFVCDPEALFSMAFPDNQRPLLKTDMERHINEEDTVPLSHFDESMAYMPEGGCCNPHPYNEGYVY
Outline: as §1

ERF = target: T6, ERF (Homo sapiens, UniProt P50548 1-548); details: protein: recombinant; tags: N-terminal GST; dsDNA, one strand shown
T6 sequence: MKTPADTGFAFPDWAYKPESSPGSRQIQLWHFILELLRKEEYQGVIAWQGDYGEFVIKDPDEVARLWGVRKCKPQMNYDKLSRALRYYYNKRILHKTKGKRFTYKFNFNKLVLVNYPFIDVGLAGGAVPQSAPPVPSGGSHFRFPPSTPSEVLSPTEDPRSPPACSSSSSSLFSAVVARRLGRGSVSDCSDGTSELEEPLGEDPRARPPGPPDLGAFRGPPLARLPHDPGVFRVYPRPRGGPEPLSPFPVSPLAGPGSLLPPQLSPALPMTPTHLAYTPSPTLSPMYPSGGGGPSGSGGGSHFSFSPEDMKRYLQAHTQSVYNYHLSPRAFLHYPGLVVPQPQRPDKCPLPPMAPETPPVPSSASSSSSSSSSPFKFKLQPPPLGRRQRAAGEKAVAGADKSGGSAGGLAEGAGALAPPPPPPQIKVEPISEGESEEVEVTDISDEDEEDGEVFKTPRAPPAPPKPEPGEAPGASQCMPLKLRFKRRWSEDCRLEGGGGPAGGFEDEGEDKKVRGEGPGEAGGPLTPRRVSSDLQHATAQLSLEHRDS
Outline: as §1

ETV3L = target: T7, ETV3L (Homo sapiens, UniProt Q6ZN32 1-361); details: protein: recombinant; tags: N-terminal GST; dsDNA, one strand shown
T7 sequence: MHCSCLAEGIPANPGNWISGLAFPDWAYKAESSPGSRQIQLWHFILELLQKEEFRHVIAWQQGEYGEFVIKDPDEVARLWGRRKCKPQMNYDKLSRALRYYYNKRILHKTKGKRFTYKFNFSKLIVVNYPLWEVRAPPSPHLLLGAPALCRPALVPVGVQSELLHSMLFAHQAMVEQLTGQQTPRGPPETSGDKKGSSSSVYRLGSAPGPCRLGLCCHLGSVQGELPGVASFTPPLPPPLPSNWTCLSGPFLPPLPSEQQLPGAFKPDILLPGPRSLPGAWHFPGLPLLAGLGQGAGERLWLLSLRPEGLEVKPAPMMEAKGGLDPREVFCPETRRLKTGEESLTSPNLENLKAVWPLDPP
Outline: as §1

ETS2 = target: T8, ETS2 (Homo sapiens, UniProt P15036 1-469); details: protein: recombinant; tags: N-terminal GST; dsDNA, one strand shown
T8 sequence: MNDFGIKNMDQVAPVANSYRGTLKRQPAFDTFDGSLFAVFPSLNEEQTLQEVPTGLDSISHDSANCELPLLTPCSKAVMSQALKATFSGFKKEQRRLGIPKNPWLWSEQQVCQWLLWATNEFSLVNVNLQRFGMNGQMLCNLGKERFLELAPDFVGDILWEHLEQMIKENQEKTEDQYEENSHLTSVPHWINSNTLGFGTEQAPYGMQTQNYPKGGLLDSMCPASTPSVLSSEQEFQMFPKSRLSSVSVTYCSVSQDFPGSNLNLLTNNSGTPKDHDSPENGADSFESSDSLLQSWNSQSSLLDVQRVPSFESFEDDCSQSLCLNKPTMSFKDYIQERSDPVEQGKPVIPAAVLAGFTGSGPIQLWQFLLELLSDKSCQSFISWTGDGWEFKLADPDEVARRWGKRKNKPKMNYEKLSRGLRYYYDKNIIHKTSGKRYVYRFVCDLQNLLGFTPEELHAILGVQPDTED
Outline: as §1

SPDEF = target: T9, SPDEF (Homo sapiens, UniProt O95238 1-335); details: protein: recombinant; tags: N-terminal GST; dsDNA, one strand shown
T9 sequence: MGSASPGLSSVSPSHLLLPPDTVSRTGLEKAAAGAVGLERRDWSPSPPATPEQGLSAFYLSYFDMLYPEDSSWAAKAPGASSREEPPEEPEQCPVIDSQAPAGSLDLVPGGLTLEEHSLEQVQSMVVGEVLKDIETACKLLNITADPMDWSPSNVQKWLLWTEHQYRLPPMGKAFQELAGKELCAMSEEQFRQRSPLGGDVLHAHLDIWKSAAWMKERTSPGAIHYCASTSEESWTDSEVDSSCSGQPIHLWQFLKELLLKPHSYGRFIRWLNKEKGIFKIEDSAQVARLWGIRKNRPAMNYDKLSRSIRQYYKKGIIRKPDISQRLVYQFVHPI
Outline: as §1

ETV7 = target: T10, ETV7 (Homo sapiens, UniProt Q9Y603 1-341); details: protein: recombinant; tags: N-terminal GST; dsDNA, one strand shown
T10 sequence: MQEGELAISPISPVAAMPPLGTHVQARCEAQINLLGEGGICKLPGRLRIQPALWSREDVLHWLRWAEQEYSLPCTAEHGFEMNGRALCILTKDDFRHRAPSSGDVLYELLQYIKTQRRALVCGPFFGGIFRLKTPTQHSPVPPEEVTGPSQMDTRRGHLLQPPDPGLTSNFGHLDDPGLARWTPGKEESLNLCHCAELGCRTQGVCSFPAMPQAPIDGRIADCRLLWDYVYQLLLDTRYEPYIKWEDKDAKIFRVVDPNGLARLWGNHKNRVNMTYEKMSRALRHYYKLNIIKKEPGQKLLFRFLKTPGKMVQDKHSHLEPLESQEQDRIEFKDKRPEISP
Outline: as §1

ELF5 = target: T11, ELF5 (Homo sapiens, UniProt Q9UKW6-2 1-255); details: protein: recombinant; tags: N-terminal GST; dsDNA, one strand shown
T11 sequence: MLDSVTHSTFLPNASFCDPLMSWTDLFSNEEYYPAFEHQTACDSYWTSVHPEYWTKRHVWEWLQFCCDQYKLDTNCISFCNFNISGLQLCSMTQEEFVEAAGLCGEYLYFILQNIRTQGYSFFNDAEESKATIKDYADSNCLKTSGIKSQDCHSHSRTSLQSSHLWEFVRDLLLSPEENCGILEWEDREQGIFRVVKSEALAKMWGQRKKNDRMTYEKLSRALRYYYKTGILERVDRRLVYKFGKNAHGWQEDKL
Outline: as §1

ETV3 = target: T12, ETV3 (Homo sapiens, UniProt P41162-2 1-143); details: protein: recombinant; tags: N-terminal GST; dsDNA, one strand shown
T12 sequence: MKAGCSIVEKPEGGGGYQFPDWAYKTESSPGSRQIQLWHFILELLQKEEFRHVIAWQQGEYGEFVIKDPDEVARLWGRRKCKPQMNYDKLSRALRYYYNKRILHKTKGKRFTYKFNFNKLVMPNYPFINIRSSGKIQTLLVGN
Outline: as §1

ETV6 = ETV6 (Homo sapiens, UniProt P41212 1-452); details: protein: recombinant; tags: N-terminal GST; dsDNA, one strand shown
ETV6, sequence (P41212 whole entry): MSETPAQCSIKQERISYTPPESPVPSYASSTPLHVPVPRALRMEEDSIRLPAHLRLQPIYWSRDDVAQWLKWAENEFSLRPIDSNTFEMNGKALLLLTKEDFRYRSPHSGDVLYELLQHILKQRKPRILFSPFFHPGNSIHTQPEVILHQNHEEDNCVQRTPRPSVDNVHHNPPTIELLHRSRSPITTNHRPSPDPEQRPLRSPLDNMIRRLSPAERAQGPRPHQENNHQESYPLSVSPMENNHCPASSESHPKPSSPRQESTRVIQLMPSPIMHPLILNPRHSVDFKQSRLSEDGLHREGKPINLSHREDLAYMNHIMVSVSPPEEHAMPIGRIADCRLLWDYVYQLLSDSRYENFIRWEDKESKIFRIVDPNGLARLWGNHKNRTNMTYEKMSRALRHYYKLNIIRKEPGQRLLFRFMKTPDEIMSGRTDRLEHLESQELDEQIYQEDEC
Outline: as §1

In the case of TATAAC, the binding signal (FEV) is reported as 1.26 fold enrichment (6-mer frequency, TF over GST control), the binding signal (ETV5) is reported as 1.2 fold enrichment (6-mer frequency, TF over GST control) and the binding signal (HSF1) is reported as 1.15 fold enrichment (6-mer frequency, TF over GST control). For the same sequence, the binding signal (SPIC) was 1.2 fold enrichment (6-mer frequency, TF over GST control), the binding signal (ELF4) was 1.2 fold enrichment (6-mer frequency, TF over GST control) and the binding signal (ELK4) was 1.17 fold enrichment (6-mer frequency, TF over GST control). For the same sequence, the binding signal (ETV2) was 1.1 fold enrichment (6-mer frequency, TF over GST control), the binding signal (ELF3) was 1.25 fold enrichment (6-mer frequency, TF over GST control) and the binding signal (CRX) was 1.43 fold enrichment (6-mer frequency, TF over GST control). For the same sequence, the binding signal (ETV1) was 1.25 fold enrichment (6-mer frequency, TF over GST control), the binding signal (ERF) was 1.18 fold enrichment (6-mer frequency, TF over GST control) and the binding signal (ETV3L) was 1.21 fold enrichment (6-mer frequency, TF over GST control). For the same sequence, the binding signal (ETS2) was 1.25 fold enrichment (6-mer frequency, TF over GST control), the binding signal (SPDEF) was 1.25 fold enrichment (6-mer frequency, TF over GST control) and the binding signal (ETV7) was 1.26 fold enrichment (6-mer frequency, TF over GST control). For the same sequence, the binding signal (ELF5) was 1.25 fold enrichment (6-mer frequency, TF over GST control), the binding signal (ETV3) was 1.25 fold enrichment (6-mer frequency, TF over GST control) and the binding signal (ETV6) was 1.19 fold enrichment (6-mer frequency, TF over GST control).
